Data reported in PubChem BioAssay (NCATS).
Inconclusive results are not listed. Calls of active or inactive are those of the source. The call rests on the fitted dose curve; in most records, active means well fitted curve in the direction sought with a large enough effect; inconclusive means small, poorly fitted or top-dose-only effect, or another doubt; inactive means no such curve, though single readings can be large; an effect the other way counts as inactive or inconclusive.

How the values were obtained:
[1] = biological target: Glutathione peroxidase 1 (Homo sapiens) (UniProt P07203); assay: Primary qHTS Assay for Inhibitors of Recombinant Selenoprotein Glutathione Peroxidase 1 (GPX1) (AID 1845191); settings: recombinant GPX1, GR-coupled NADPH fluorescence, 15 min; series mostly up to 48.8 µM; further: nearly all actives have a fitted effect of over 65% in size
In short: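 Recombinant GPX1 (10 nM final) was preincubated with compound for 30 min at room temperature, then reacted with 1 mM GSH, 0.5 mM CHP, 0.5 mM NADPH and 100 nM glutathione reductase; NADPH fluorescence (340/450 nm) was read at 0 and 15 min.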

[2] = biological target: Phospholipid hydroperoxide glutathione peroxidase GPX4 (Homo sapiens) (UniProt P36969); assay: Primary qHTS Assay for Inhibitors of Recombinant Selenoprotein Glutathione Peroxidase 4 (GPX4) (AID 1845192); settings: recombinant GPX4, GR-coupled NADPH fluorescence, 15 min; series mostly up to 50 µM; further: nearly all actives have a fitted effect of over 65% in size
In short: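 GR-coupled readout: 100 nM GR, 1 mM GSH, 0.5 mM NADPH; NADPH fluorescence (ex 340/em 450 nm) read at t=0 and after 15 min RT. GPX4 200 nM, preincubated 30 min with compound; substrate 0.5 mM CHP.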

[3] = biological target: Luciferin 4-monooxygenase (Photinus pyralis) (UniProt P08659); assay: Primary firefly luciferase (FLuc) qHTS assay for identification of artifact compounds. (AID 1845220); settings: purified firefly luciferase, luminescence, 5 min; series mostly up to 54.1 µM; further: nearly all actives have a fitted effect of over 60% in size
In short: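 Reaction readout was CCD-imaged luminescence, taken 5 min after adding 10 nM purified firefly enzyme to compound-treated wells holding 10 uM luciferin and ATP in pH 7.6 buffer.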

[4] = Primary fluorescence-based thiol-reactive (MSTI) qHTS assay for identification of artifact compounds. (AID 1845221); settings: MSTI thiol-reactivity probe, 1 h; series mostly up to 53.8 µM;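 further: thiol-reactive compounds lower the probe fluorescence signal; nearly all actives have a fitted effect of over 65% in size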
In short: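 Thiol-reactive compounds detected by quenching of 4 uM MSTI fluorescence (525/598 nm) after 1 h room-temperature dark incubation in PBS pH 7.4, 2% DMSO. qHTS titration; percent inhibition Hill-fitted against Acetyl-MSTI/MSTI controls.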

Measured: Potency

Glutathione peroxidase 1 (Homo sapiens), sequence (P07203 whole entry, looked up): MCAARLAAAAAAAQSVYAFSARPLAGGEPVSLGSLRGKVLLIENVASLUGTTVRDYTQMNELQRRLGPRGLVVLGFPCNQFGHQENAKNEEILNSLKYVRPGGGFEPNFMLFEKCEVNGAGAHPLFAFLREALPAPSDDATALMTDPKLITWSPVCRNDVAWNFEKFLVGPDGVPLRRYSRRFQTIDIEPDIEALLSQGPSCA
Phospholipid hydroperoxide glutathione peroxidase GPX4 (Homo sapiens), sequence (P36969 whole entry, looked up): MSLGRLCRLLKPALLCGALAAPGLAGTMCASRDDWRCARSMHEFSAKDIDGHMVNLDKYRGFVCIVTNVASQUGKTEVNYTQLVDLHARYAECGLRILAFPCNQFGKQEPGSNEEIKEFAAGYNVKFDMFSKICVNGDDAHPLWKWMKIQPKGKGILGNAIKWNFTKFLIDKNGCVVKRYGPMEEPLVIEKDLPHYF

CC(=O)Nc1ccc(OC[C@](C)(O)C(=O)Nc2ccc([N+](=O)[O-])c(C(F)(F)F)c2)cc1
inactive: [1] | [2] | [3]

Cc1ccccc1-n1c(Cn2cnc3c(N)ncnc32)nc2cccc(C)c2c1=O
inactive: all assays above

CC(=O)N(C)c1cccc(-c2ccnc3c(C(=O)c4cccs4)cnn23)c1
inactive: [1] | [3] | [4]

COc1ccc(N(C(=O)Oc2c(C)cccc2C)c2ccnc(Nc3ccc(N4CCN(C)CC4)cc3)n2)c(OC)c1
inactive: [1] | [2] | [3]

CCc1c(C(=O)C(N)=O)c2c(OCC(=O)O)cccc2n1Cc1ccccc1
inactive: [1] | [2] | [3]

CC(C)(C)NC[C@H](O)c1ccc(O)cc1Cl
inactive: all assays above

O=c1[nH]c2ccc(Cl)cc2c(N[C@@H]2CN3CCC2CC3)c1-c1nc2ccccc2[nH]1
inactive: all assays above
